Test results reported in the supplement of paper PMC13392028.
Whole data set: some 4,100 sequences, median “RBNS R-value (6-mer enrichment in protein-bound RNA vs input library)” near 0.96, cut for the highest 2% near 2.4. Shown is part of a subset that was picked to be rich in the highest values.

Test system: PyIESI-1 RRM domain (Plasmodium yoelii PY17X_0911200 aa 795-956, GST fusion)
Assay: RBNS R-value (6-mer enrichment in protein-bound RNA vs input library) (ratio); higher = stronger binding preference; the methods of the paper give 50 / 100 / 500 nM protein instead
Experimental: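 RNA Bind-n-Seq: recombinant GST-tagged IESI-1 RRM domain was incubated at room temperature with a random 40-nt in vitro transcribed RNA library at 250, 500 or 1000 nM protein. Bound RNA was pulled down on glutathione beads and sequenced. R-value is the enrichment of each 6-mer in the bound RNA relative to the input library. Each 6-mer sits inside the random 40-mer context, not as an isolated oligo. Values are replicate 1 only.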

Sequence	RBNS R-value (protein concentration: 250 nM)	RBNS R-value (protein concentration: 500 nM)	RBNS R-value (protein concentration: 1000 nM)
UGGCCA	1.26	1.22	1.24
AUGAAG	1.53	1.51	1.47
GUGAUU	4.55	4.24	4.44
AUCUAA	0.647	0.67	0.637
AAUUGU	0.811	0.836	0.821
CCGGUC	0.872	0.923	0.916
GCGAUG	2.65	2.56	2.65
GGGCUU	1.01	1.02	1.01
AUUCGC	1.47	1.43	1.46
GAUGAU	6.07	5.52	5.59
CAUUAC	0.471	0.51	0.491
CUGAAU	1.09	1.11	1.07
AGAUAU	0.962	0.983	1
GUCAAC	0.681	0.708	0.688
GCGUCG	0.809	0.784	0.765
UGAUGC	6.04	5.5	5.71
CACGAU	1.8	1.82	1.95
CGUGAA	0.949	0.925	0.895
GAUAGA	1.92	1.93	2
UGUGAC	1.17	1.18	1.16
AGUCAG	0.665	0.689	0.664
GGUAGU	0.858	0.895	0.812
CGUUUG	1.1	1.09	1.08
UGAUCU	2.74	2.75	2.93
ACGAUG	2.5	2.46	2.59

Sequence	RBNS R-value (protein concentration: 250 nM)	RBNS R-value (protein concentration: 500 nM)	RBNS R-value (protein concentration: 1000 nM)
GAUAUA	1.32	1.36	1.53
UGGAUU	1.02	1.04	1.01
CCUGAU	4.76	4.47	4.65
ACGCUG	1.14	1.13	1.13
CAGAUU	1.53	1.52	1.61
GAUUUA	2.58	2.52	2.7
GAUUCU	2.89	2.77	2.85
AAUGUA	0.646	0.662	0.639
GAUAUG	2.3	2.32	2.43
GUGAAA	0.997	0.961	0.925
AACCAG	0.915	0.9	0.923
AAUUUU	1.02	1.02	1.06
GUCAAU	0.655	0.685	0.671
GCUGAG	1.21	1.18	1.15
GGGGGA	1.03	1.05	1.01
UCUUGC	1.12	1.17	1.18
AGAUAG	1.08	1.1	1.11
UCAUUU	0.748	0.785	0.825
GAAUGA	2.5	2.31	2.3
GUAGUG	0.958	0.965	0.926
AUUUAU	0.824	0.83	0.836
AGAUGU	1.45	1.47	1.54
AAUUUG	1.6	1.54	1.6
UAUGGG	0.863	0.942	0.916
